Screens (PubChem BioAssay)
A selection: hits, their analogues and other compounds. The true share with any hit is near 2.3%.
Hsp90 Hop PPI = qHTS Assay for Disrupters of an Hsp90 Co-Chaperone Interaction; AlphaScreen TPR2A-His6 binding biotin-Hsp90 C-terminal peptide; Potency, µM (titrated, usually from 57 µM); Hsp90 C-terminal peptide / TPR2A (Hop) interaction, human; hit rate 0.44% among 71,000; AID 595, 2007; active = well fitted curve in either direction with a large enough effect; inconclusive = small, poorly fitted or top-dose-only effect, or another doubt
Tau filament bind = qHTS Assay for Tau Filament Binding. Potency, µM (series often up to 57.1 µM). recombinant tau filaments, thioflavin S fluorescence, 15 h; filaments grown with octadecylsulfate alongside compound. AID 596, 2007. hit rate 2% among 71,000;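 also: actives lower thioflavin S fluorescence by blocking filaments or displacing dye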
Target sequence (P10636 whole entry, looked up): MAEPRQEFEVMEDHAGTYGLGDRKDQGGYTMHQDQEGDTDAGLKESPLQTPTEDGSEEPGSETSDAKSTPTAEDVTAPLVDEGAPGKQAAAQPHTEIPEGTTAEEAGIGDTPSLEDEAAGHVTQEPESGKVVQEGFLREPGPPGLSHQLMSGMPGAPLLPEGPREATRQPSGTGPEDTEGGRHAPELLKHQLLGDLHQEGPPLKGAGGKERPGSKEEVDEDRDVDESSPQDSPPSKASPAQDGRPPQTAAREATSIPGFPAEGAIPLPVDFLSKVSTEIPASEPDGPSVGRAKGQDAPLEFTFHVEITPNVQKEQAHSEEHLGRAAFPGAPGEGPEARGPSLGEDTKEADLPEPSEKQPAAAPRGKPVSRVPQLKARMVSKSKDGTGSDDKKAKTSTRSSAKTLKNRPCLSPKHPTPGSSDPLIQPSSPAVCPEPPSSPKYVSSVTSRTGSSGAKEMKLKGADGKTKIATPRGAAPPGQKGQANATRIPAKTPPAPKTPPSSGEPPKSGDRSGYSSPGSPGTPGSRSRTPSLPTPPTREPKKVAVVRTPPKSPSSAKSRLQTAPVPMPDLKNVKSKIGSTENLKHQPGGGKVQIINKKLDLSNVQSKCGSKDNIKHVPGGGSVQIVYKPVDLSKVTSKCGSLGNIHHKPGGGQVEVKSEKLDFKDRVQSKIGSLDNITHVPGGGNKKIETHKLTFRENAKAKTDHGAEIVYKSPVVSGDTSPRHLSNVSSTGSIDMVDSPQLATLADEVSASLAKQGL
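His-tagged recombinant human tau (exons 2, 3 and 10 included), 1 uM, was induced to fibrillize by 30 uM sodium octadecylsulfate with compound present. After 15 h at 37 C, thioflavine S fluorescence (ex 450, em 510 nm) was read.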
BRCT PPI red = qHTS Assay for Inhibitors of BRCT-Phosphoprotein Interaction (Red Fluorophore). Potency, µM (top dose mostly 76.9 µM), most hits filed as inhibitors. hit rate 0.03% among 75,000. AID 892, 2007. Breast cancer type 1 susceptibility protein (Homo sapiens), P38398. BRCT-phosphopeptide binding, red fluorescence polarization
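Fluorescence polarization: 100 nM His-tagged BRCA1 BRCT with 100 nM TAMRA-labelled phospho-BACH1 decapeptide, phosphate buffer pH 7.3 with 150 mM NaCl, DTT, 0.01% Tween 20; 12 min RT. Binding inhibition seen as FP decrease.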
YjeE inh = qHTS Assay for Inhibitors of YjeE; purified YjeE enzyme, qHTS inhibition assay; Potency, µM; hit rate 0.05% among 71,000; AID 605, 2007
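Fluorescence polarization of a BODIPY Texas Red–ADP probe (2 uM) bound to purified YjeE (10 uM) was read after 15 min room-temperature incubation with compounds. Loss of polarization marks inhibitors; ADP serves as titrated control.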
Pol III holo inh = qHTS Assay for Inhibitors of DNA Polymerase III Holoenzyme System | hit rate 0.25% among 71,000 | Potency, µM (titrated, usually from 57.1 µM) | AID 603, 2007 | reconstituted DNA polymerase III holoenzyme replication, biochemical
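Reconstituted *E. coli* holoenzyme (0.35 nM Pol III, 1 nM beta, 154 nM SSB, 2 nM primase) was preincubated with compound for 15 min at RT. Synthesis on 1.4 nM ssM13Gori ran 35 min, then was stopped with PicoGreen/EDTA and read as dsDNA fluorescence.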
BRCT inh green = qHTS Assay for Inhibitors of BRCT-Phosphoprotein Interaction (Green Fluorophore); Breast cancer type 1 susceptibility protein (Homo sapiens), P38398; BRCA1 BRCT-phosphopeptide binding, green fluorescence polarization; Potency, µM (series often up to 76.9 µM), hits mostly inhibitors; hit rate 0.05% among 75,000
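Fluorescence polarization: His-tagged BRCT (~35 kDa BRCA1 C-terminus, 250 nM) bound to 100 nM fluorescein-labeled phosphorylated 10-aa BACH1 peptide, pH 7.3 phosphate buffer with DTT and Tween 20. Compounds incubated 12 min at room temperature; inhibition read as lowered polarization.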
Large screens that a line does not name were inactive; ! = not active in a repeat. Unless noted, calls follow the shape of the dose curve; as a rule, active = well fitted curve in the direction sought with a large enough effect; inconclusive = small, poorly fitted or top-dose-only effect, or another doubt; inactive = no such curve, though single readings can be large; an effect the other way counts as inactive or inconclusive.

CCC(=O)Nc1cccc(NC(=O)c2cc3ccccc3o2)c1	none
Nc1nc(NCCc2ccc(O)cc2)nc2nc(-c3ccco3)nn12	Tau filament bind 31.6µM
CN1CCN(c2ccc3nc(-c4ccc5nc(-c6ccc(O)cc6)[nH]c5c4)[nH]c3c2)CC1	Pol III holo inh 2µM
COc1cccc(-c2cc(N(C)Cc3ccco3)ncn2)c1	none
COc1cc(C2c3c(oc4ccc(C)cc4c3=O)C(=O)N2c2cc(C)ccn2)cc(OC)c1OC (centres undefined)	none
CCCN1CC(CSC)C[C@H]2c3cccc4[nH]cc(c34)C[C@H]21 (some centres undefined)	none (no result: Hsp90 Hop PPI, Tau filament bind, YjeE inh, Pol III holo inh)
Nc1cc(-c2cccc(F)c2)nn1S(=O)(=O)c1cccc2nsnc12	Hsp90 Hop PPI inconclusive, Tau filament bind 15.8µM
Cc1ccc(O)c(-c2cc(-c3ccccc3C)[nH]n2)c1	Tau filament bind 25µM
CCc1ccc(NC(=O)c2ccc3c(c2)C(=O)N(Cc2ccco2)C3=O)cc1	Tau filament bind 25µM
CC(=O)N1CCN(c2ccc(NCc3ccccc3)cc2)CC1	Tau filament bind 15.8µM
COc1ccc2ccccc2c1C1CC(=O)N2CN(Cc3ccco3)CSC2=C1C#N (centres undefined)	Tau filament bind 7.94µM
COc1ccc(C(=O)COC(=O)CN2C(=O)NC(C)(C)C2=O)cc1OC	none
N#C[C@@H](Cc1ccc(O)c(O)c1)C(=O)N1CCc2ccccc21	Hsp90 Hop PPI 6.3µM
COc1ccccc1CNc1ncnc2ccc(-c3ccc(N(C)C)cc3)cc12	Hsp90 Hop PPI inconclusive, Tau filament bind 2µM
CN(C)c1ccc(-c2ccc3ncnc(-n4ccnc4)c3c2)cc1	Tau filament bind 3.16µM
COc1ccccc1N1CCN(S(=O)(=O)c2ccc3c4c(cccc24)C(=O)N3)CC1	none
Cc1noc(C)c1-c1cncnc1N1CCN(C)CC1	none
Cc1ccccc1Cn1nc(C)c(NC(=O)c2cc3nc(-c4ccco4)cc(C(F)(F)F)n3n2)c1C	Tau filament bind 7.94µM
Clc1ccc([C@H](Cn2ccnc2)OCc2c(Cl)cccc2Cl)c(Cl)c1	none
Cn1c(=O)c2c(nc(CN3CCC(C(N)=O)CC3)n2Cc2c(F)cccc2Cl)n(C)c1=O	none
CCc1cccc(NC(=O)Cn2cc3c(n2)CCCC3)c1	none
COc1cc(NC(=O)c2ccccc2)c(OC)cc1NC(C)=O	Hsp90 Hop PPI inconclusive
CO/N=C(\C(=O)N[C@@H]1C(=O)N2C(C(=O)O)=C(CSc3nc(=O)c(O)nn3C)CS[C@@H]12)c1csc(N)n1	Pol III holo inh 39.8µM
COc1ccc(N2CCC(CNC(=O)Nc3ccc(C)c(C)c3)C2)cc1 (centres undefined)	Tau filament bind inconclusive
NC(=O)c1ccccc1N=Cc1ccccn1	none
O=C(Nc1ccccc1)c1ccc2nc(-c3ccco3)c(-c3ccco3)nc2c1	Tau filament bind 0.631µM
CCOc1ccc(-c2nnc(SCC(=O)N3CCN(c4ccccc4)CC3)o2)cc1	none
CC(C)n1c(Nc2ccccc2)nc2ccccc21	none
COc1ccc2c(c1OC)C(Cc1ccccc1)N1CCc3cc4c(cc3C1C2)OCO4 (centres undefined)	none (no result: Hsp90 Hop PPI, Tau filament bind, YjeE inh, Pol III holo inh)
Cc1c(N=C/C=C2\N(C)c3ccccc3C2(C)C)c(=O)n(-c2ccccc2)n1C	Tau filament bind 1µM
COc1ccc(NC(=O)c2cnn3c(C(F)(F)F)cc(-c4ccco4)nc23)cc1OC	Tau filament bind 0.398µM, Pol III holo inh 1µM
CC(C)OC(=O)c1c(NC(=O)c2cccs2)sc2c1CCCC2	Hsp90 Hop PPI 25.1µM
COc1ccc(CCNc2cc(=O)[nH]c(N)n2)cc1	Tau filament bind 15.8µM
CCOc1ccc(C(=O)Nc2ccc(N3CCN(C)CC3)cc2)cc1Br	Tau filament bind 10µM
Nc1c(C(=O)Nc2ccccc2)sc2nc(-c3ccco3)ccc12	Tau filament bind 2µM
CCCn1c(C)nc2c(c1=O)c1nc3ccccc3nc1n2CCC1=CCCCC1	none
Cc1ccc(Cl)cc1N1CCN(C(=O)CCS(=O)(=O)c2cccc3nonc23)CC1	Tau filament bind 12.6µM
COC(=O)C1(C)C=CC2(CCCCC2)N1C(=O)c1ccccc1 (centres undefined)	none
COc1ccc(CCNC(=O)CC2Nc3ccccc3NC2=O)cc1 (centres undefined)	Tau filament bind 12.6µM
Cc1ccc(S(=O)(=O)N[C@H]2COC(=O)[C@H](C)COC(=O)C/C=C\[C@H]2C)cc1	none (no result: Hsp90 Hop PPI, Tau filament bind, YjeE inh, Pol III holo inh)
Cn1cccc1C(=O)N1CCC2(CC1)CCN(c1ccc(-c3ccccc3)cc1)CC2	Tau filament bind 15.8µM
CC[C@@H](CS(=O)(=O)O)[N+](=O)[O-]	none
CN(C)c1ccc(/C(=N\O)C(F)(F)F)cc1	none
COc1cc(NC(=O)c2ccc(Cl)cc2)c(OC)cc1NC(=O)CN1CCOCC1	Tau filament bind 20µM
Cc1cccc(CNc2ncnc3ccc(-c4cccc(C#N)c4)cc23)c1	none
O=C(COC(=O)c1ccccn1)Nc1nccs1	none
Oc1c(C(O)(c2ccccc2)c2ccc3ccccc3c2O)ccc2ccccc12	Hsp90 Hop PPI inconclusive, Tau filament bind 1.3µM
CC(=C/C=C/C(C)=C/C=C/C=C(C)/C=C/C=C(C)/C=C/C(=O)O)/C=C/C(=O)O	Tau filament bind 25.1µM
Cc1ccc(/C=N/c2sc3c(c2C#N)CCCCC3)o1	Pol III holo inh inconclusive
CC(N=Cc1cccc(O)c1O)c1ccccc1 (centres undefined)	Tau filament bind 13µM
O=C(NC1CCS(=O)(=O)C1)OC1CCCCC1 (centres undefined)	Pol III holo inh 0.501µM
CCNc1ncc2nc(-c3cccc(C#N)c3)c(=O)n(Cc3cccc(OC)c3)c2n1	none
Cc1ccc(N=Cc2cccc(O)c2O)c(C)c1	none (no result: Hsp90 Hop PPI, Tau filament bind, YjeE inh, Pol III holo inh)
Cc1ccc2nc(-c3ccc(N)cc3)sc2c1S(=O)(=O)O	Pol III holo inh inconclusive
CN(C)C(=O)c1ccc(-c2nc(NCc3ccccc3)c3ccccc3n2)cc1	none
N#Cc1nc(N2CCCCC2)nc(N2CCOCC2)n1	Tau filament bind 2.51µM
COc1ncc2nc(-c3ccccc3)c(=O)n(C)c2n1	none
CCOC(=O)C1=C(C)NC(=O)NC1c1ccco1 (centres undefined)	none
